High-throughput results deposited in PubChem by National Center for Advancing Translational Sciences (NCATS).
The list is not random: actives were taken first. Their share in the collection is about 3.2%.
RE007 growth inh: less growth of the S. pombe RE007 Vpr strain. S. pombe RE007 Vpr strain, BacTiter-Glo ATP luminescence, 24 h. AID 651644. 360,000 tested, 0.21% active. Potency, µM (highest dose often 92.2 µM), most hits filed as inhibitors; active = well fitted falling curve with a large enough effect; inconclusive = small, poorly fitted or top-dose-only effect; inactive = no such curve, though single readings can be large or run the other way; also: nearly all actives have a fitted effect of over 50% in size
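Fission yeast strain RE007, carrying one chromosomally integrated HIV-1 vpr copy, was seeded at OD 0.01 in PMG+AL medium with 23 nL pinned compound. After 24 h at 30 °C and 99% humidity, viability was read by BacTiter-Glo luminescence.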
LmPK inh: blocks Leishmania mexicana pyruvate kinase activity | Q27686 | purified LmPK, Kinase-Glo ATP luminescence, 1 h | Potency, µM (highest dose often 57.5 µM), most hits filed as inhibitors | 290,000 tested, 0.37% active
Target sequence (Q27686 whole entry, looked up): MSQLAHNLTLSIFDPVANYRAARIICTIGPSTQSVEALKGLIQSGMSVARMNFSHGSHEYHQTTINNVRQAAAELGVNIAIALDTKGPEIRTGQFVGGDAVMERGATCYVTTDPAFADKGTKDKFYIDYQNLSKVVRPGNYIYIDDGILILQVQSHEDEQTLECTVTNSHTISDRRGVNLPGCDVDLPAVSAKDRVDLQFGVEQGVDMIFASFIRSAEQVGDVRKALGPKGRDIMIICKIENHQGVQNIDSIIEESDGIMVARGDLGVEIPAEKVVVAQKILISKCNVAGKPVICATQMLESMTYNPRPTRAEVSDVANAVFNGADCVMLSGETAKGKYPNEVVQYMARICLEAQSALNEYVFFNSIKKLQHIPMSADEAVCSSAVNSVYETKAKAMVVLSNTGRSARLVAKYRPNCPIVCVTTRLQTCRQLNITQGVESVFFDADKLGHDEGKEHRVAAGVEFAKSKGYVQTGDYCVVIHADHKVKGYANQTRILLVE
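0.1 nM LmPK, 0.5 mM PEP, 0.1 mM ADP; 50 mM imidazole pH 7.2, 7 mM MgCl2, 50 mM KCl; 1 h RT. Kinase-Glo luminescence readout, normalized to no-enzyme (full inhibition) and uninhibited wells.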
Tb PYK inh: T. brucei pyruvate kinase inhibition; TbPYK enzyme, Kinase-Glo Plus ATP luminescence, 45 min; 410,000 tested, 0.12% active; Q57TT1; Potency, µM (series often up to 76.8 µM), hits mostly inhibitors; also: nearly all actives have a fitted effect of over 50% in size
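ADP (130 uM final) triggers the TbPYK reaction after compound addition; incubation is 45 min at room temperature. Kinase-Glo Plus is then added and luminescence imaged. Normalized data are fitted to concentration-effect curves.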
Sm TGR block: S. mansoni TGR enzyme inhibition; Q962Y6; purified TGR, DTNB reduction, TNB absorbance 405 nm; Potency, µM (series often up to 114 µM), usual class: inhibitors; 360,000 tested, 3% active; also: nearly all actives have a fitted effect of over 60% in size
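TGR 20 nM + NADPH 100 uM (dispensed conc.), cpd preinc 15 min RT; start with NADPH (500 uM addition) then DTNB (15 mM addition). Kinetic TNB absorbance, 405 nm filter. Four-parameter Hill fit across titration.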
AMA1-RON2 inh: disrupts binding of P. falciparum AMA1 to RON2. AlphaScreen AMA1-biotinylated RON2 peptide binding. Potency, µM (highest dose often 58.2 µM), hits mostly inhibitors. 360,000 tested, 0.2% active. AID 720542; also: nearly all actives have a fitted effect of over 45% in size
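AMA1 (3D7) with his tag at 25 nM final met compounds first, then biotinylated RON2 peptide at 25 nM; detection used donor plus acceptor beads, 10 µg/mL apiece, read by AlphaScreen after 30 min at room temperature.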
Large screens that a line does not name were inactive; ! = not confirmed by another sample. Unless noted, calls follow the shape of the dose curve; as a rule, active = well fitted curve in the direction sought with a large enough effect; inconclusive = small, poorly fitted or top-dose-only effect, or another doubt; inactive = no such curve, though single readings can be large; an effect the other way counts as inactive or inconclusive.

O=C(CCCN1C(=O)/C(=C\c2ccco2)SC1=S)Nc1ccc(O)cc1C(=O)O	Sm TGR block 10µM
COc1ccc(C(=O)N/C(=C/c2ccco2)C(=O)N2CCCCCC2)cc1	Sm TGR block 45µM
CN1CC[C@H](c2c(O)cc(O)c3c(=O)cc(-c4ccccc4Cl)oc23)[C@@H](O)C1	none (no result: RE007 growth inh, LmPK inh, Sm TGR block, AMA1-RON2 inh)
Nc1nonc1C(=O)OCC(=O)c1ccc(Cl)cc1	none
CC(/C=C1\SC(=S)N(CC(=O)O)C1=O)=C\c1ccccc1	none
COc1ccc(S(=O)(=O)c2cnc3ccc(Cl)cc3c2N2CCCCC2C)cc1 (stereo not drawn)	none (no result: RE007 growth inh, LmPK inh, AMA1-RON2 inh)
O=C(Nc1ccc2c(c1)OCO2)c1cccs1	RE007 growth inh inconclusive, LmPK inh 25µM
O=C(O)[C@H](O)[C@@H](O)[C@H](O)[C@H](O)CO	none (no result: RE007 growth inh, LmPK inh, Sm TGR block, AMA1-RON2 inh)
CN(CC(=O)Nc1ccc(N2CCOCC2)cc1)Cc1c(O)ccc2ccccc12	Sm TGR block 0.4µM
N/C(=N\OCc1ccccc1)c1nonc1N	LmPK inh inconclusive
CCOC(=O)c1[nH]c(=O)[nH]c1COC(=O)c1cc2ccccc2o1	Sm TGR block 4.5µM
C=CCOC(=O)/C(=C/c1ccco1)NC(=O)/C=C/c1ccccc1	Sm TGR block 40µM
Cc1nnc(NC(=O)C2CCN(S(=O)(=O)c3cc([N+](=O)[O-])ccc3Cl)CC2)o1	Sm TGR block 35.5µM (no result: LmPK inh)
S=c1nc[nH]c2nc[nH]c12	Sm TGR block 16µM!
COc1ccc(S(=O)(=O)N2CCCN(CC(=O)C(C)(C)C)CC2)cc1	Sm TGR block 10µM
COC(=O)/C(=C/c1ccco1)NC(=O)c1ccc(Br)o1	Sm TGR block 22µM
O=C(CC1N=C2c3ccccc3N=C(SCc3ccccc3Cl)N2C1=O)NCc1cccs1 (stereo not drawn)	none (no result: RE007 growth inh, LmPK inh, AMA1-RON2 inh)
CCNc1ccccc1CP(=O)(c1ccccc1)c1ccccc1O (stereo not drawn)	Sm TGR block 0.501µM, AMA1-RON2 inh inconclusive
Cc1cc(C)n(CCN(C)Cc2nc(Cc3ccccc3F)no2)n1	LmPK inh 28µM
C=C(C)C(=O)OC1(C(F)(F)F)Oc2cc(C)ccc2NC1=O (stereo not drawn)	Sm TGR block 39.8µM
CCC(=O)N1CCc2cc(CNS(=O)(=O)c3cc(Cl)ccc3OC)ccc21	none (no result: RE007 growth inh, LmPK inh, AMA1-RON2 inh)
COc1ccc(-n2c(SCc3ccccc3F)nc3c([nH]c4ccccc43)c2=O)cc1	none (no result: RE007 growth inh, LmPK inh, AMA1-RON2 inh)
CC(C)c1ccc(S(=O)(=O)N2CCN(CC(=O)Nc3ccc(Cl)cc3F)CC2)cc1	none (no result: LmPK inh)
CCOc1ccc(NC(=O)Cc2ccc(NC(=O)N3CCCCc4ccccc43)cc2)cc1	none (no result: RE007 growth inh, LmPK inh, AMA1-RON2 inh)
CC(C)C(=O)Nc1cccc(NC(=S)NC(=O)c2cccs2)c1	Sm TGR block inconclusive
COc1ccc(N2C(=O)CC(Sc3nnc(-c4ccccc4F)n3C)C2=O)cc1 (stereo not drawn)	Sm TGR block 2.82µM
CCc1ccc(CNC(=O)COc2cc(=O)n(CC)c3ccccc23)cc1	none (no result: RE007 growth inh, LmPK inh, AMA1-RON2 inh)
CCOc1ccc(CCNC(=O)CCN2N=C(c3ccc(OC)cc3)CCC2=O)cc1OCC	none (no result: RE007 growth inh, LmPK inh, AMA1-RON2 inh)
O=C(CSc1ccc(-c2ccccn2)nn1)Nc1nccs1	none
COc1ccc(-n2nc3c(c2NC(=O)CCl)CSC3)cc1	Sm TGR block 8.9µM
COC(=O)/C(=C/c1ccco1)NC(=O)c1ccco1	Sm TGR block 40µM
COc1cc(NC(=S)NC(=O)c2cccs2)ccc1NC(=O)C(C)C	Sm TGR block 18µM
CCOC(=O)c1c(Nc2ccc(OCC)cc2)nnc(-c2ccccc2)c1-c1ccccc1	none (no result: RE007 growth inh, LmPK inh, AMA1-RON2 inh)
CC(=O)c1cn(CC(=O)NCc2ccco2)c2ccccc12	none
CCC(=O)Nc1c2c(nn1-c1ccccc1)CSC2	Sm TGR block 50µM
CCCS(=O)(=O)Nc1cc(-c2cn3cccc(C)c3n2)ccc1C	none (no result: RE007 growth inh, LmPK inh, AMA1-RON2 inh)
COc1ccc(N2CCN(C3CC(=O)N(C)C3=O)CC2)cc1 (stereo not drawn)	RE007 growth inh inconclusive
